# Measured values: PMC12136788
# Substitutions are numbered along the chain they refer to. Whole data set: some 24,000 sequences, median “enrichment r” near 0.99, cut for the highest 2% near 3.7. Many of the other results were omitted from the sample, so the highest values are more common in it than they were.
# T1: UNK ZnF1-3 (human, UniProt Q9C0B0 31-174)
# T1 sequence: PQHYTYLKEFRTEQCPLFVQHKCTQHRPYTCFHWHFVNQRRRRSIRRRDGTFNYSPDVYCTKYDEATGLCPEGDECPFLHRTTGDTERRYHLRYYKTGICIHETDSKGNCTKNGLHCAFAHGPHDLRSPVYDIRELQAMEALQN
# B1: chr12:96663167:96663168:+_ENSG00000111145_ENST00000228741|hu_mus|FALSE|FALSE (ssRNA)
# RNA: GGGAGUUCUACAGUCCGACGAUCUCUGGGUCCACAGGAGAAUCAUGGUAGUUGGAAGAAAAGGAAUCAACAGGCAGACUUACAGUCAUGGGAACAUUUCCAACCAGCGUUUAUAGUUUAAAGGUCGACAGAAGGUCAUCUUGUCAACAGAGGAUUGAGCAUCA
# B2: chr7:75932113:75932114:+_ENSG00000106211_ENST00000248553|hu_hu|hu_hu_hu_mus_False|8_48 (ssRNA)
# RNA: GGGAGUUCUACAGUCCGACGAUCCUGCGACCACUCAUCGGGCAACCGGGGCACCCCGAAAGCUUGAUCGAAGAGGCGGCUGUGUGCGUACCAGUCGUCCCGGAAUGGUUCCCAGCUCGGGCUCCGCAGCGAGAAGGAGGGCACCAACAGAGGAUUGAGCAUCA
# B3: 19974894_19982776_1293_CDS_ENSMUSG00000002428_ENSMUST00000002502|mouse|control|control (ssRNA)
# RNA: GGGAGUUCUACAGUCCGACGAUCAAUGUACUGUACAGAAAUUUUUCUUCUCUUAGGGCAGACGCUAGACAGCUGCGACAGAGUACAGCUACUCUUCUCCGGAGUUCCUGAAAUACUGGGUUCUUCACCACACGUGGAUGACUCCAACAGAGGAUUGAGCAUCA
# B4: chr1:151206805:151206806:+_ENSG00000143398_ENST00000349792|hu_hu|FALSE|FALSE (ssRNA)
# RNA: GGGAGUUCUACAGUCCGACGAUCCUUCUCUCGCUCUUUCUGGGAAGCCCGCCGUUUGUAGGUUGAGCCUUUGAGGUCAUAUUUGAUAUGCAUUUUUACCGAUCUUGGUAAAAGAUUGUUCAUCACCACAAUCCGAAUGUUCUUCAACAGAGGAUUGAGCAUCA
# B5: chr3:25639645:25639646:-_ENSG00000077097_ENST00000264331|hu_mus|FALSE|FALSE (ssRNA)
# RNA: GGGAGUUCUACAGUCCGACGAUCAUCAGACAACACAUGACAUUUCAAUGAGUAAAAAAGAGCAUAAAACUGUAUGUGUAAGAACAAAAUGUUAAAAGGCCUACCACAAUAAUAAAAAACCAUCAAUUACAUCAUCACAUUAAACAACAGAGGAUUGAGCAUCA
# B6: chr17:64801638:64801639:+_ENSG00000154229_ENST00000413366|hu_mus|hu_hu_hu_mus_False|78_98 (ssRNA)
# RNA: GGGAGUUCUACAGUCCGACGAUCUAUAUAUAUAUAUAUAUACACACACAUAUAUAGUAAGAGCCUAGUUAAACGUGUAAAGUAGCCAUUCAUUUUUAAAAUUACAUCUACAUUAAAAAAUUAAUAUAUCUGAUAGAGUGCCAGCAACAGAGGAUUGAGCAUCA
# B7: chr5:69964302:69964303:+_ENSMUSG00000029208_ENSMUST00000154728|mus_hu|FALSE|FALSE (ssRNA)
# RNA: GGGAGUUCUACAGUCCGACGAUCUGCAGUCUGGUUUGUUCGUUGGCUGAAUAAACAUGGGAGCUGAGAGCUCUGGAGAAAUACAGCCAUUUACUGGCUGUGAAAUCUCAAGUUAACUACUCUAAAAUCGCUUCGAUUAUGAAACAACAGAGGAUUGAGCAUCA
# B8: 135118432_135118552_3022_ncRNA_ENSMUSG00000030795_ENSMUST00000128851|mouse|control|control (ssRNA)
# RNA: GGGAGUUCUACAGUCCGACGAUCAUGAGCAAUACACUCAAGAUCUUUCUUGUAGUCCACACCUUCCUUCCCAGAUCUAGUUCCUAUAUAUUUGUCUGAGUACAUAUGUAGAAUUGCAUUGACAUCACUAUUUAAUAUAAAUAUCAACAGAGGAUUGAGCAUCA
# B9: chr7:90019630:90019631:+_ENSMUSG00000057706_ENSMUST00000082237|mus_hu|motif|central (ssRNA)
# RNA: GGGAGUUCUACAGUCCGACGAUCUAUAUCACUGAAUAGAAAAUAUGCUGGGUGAAGCAGAUCUAGAAGAUUUGUCUGAACCGGUAAAAUCUCCAUCCCAACAGAAUACUGUUCAAAACAUUACACAUUUUAUGGUUGUAAUUCCAACAGAGGAUUGAGCAUCA
# B10: chr1:95362928:95362929:-_ENSG00000117519_ENST00000538964|hu_hu|motif|central (ssRNA)
# RNA: GGGAGUUCUACAGUCCGACGAUCAGACCACAUUUAGCAAUAAGCAUGAGUUUAGUCUUCCAUGUAGAAACCAGAUACACGGAACUGUAAAAAAAAAAAAAAAAAAAAAAAGUUUCCUAUUGUUUGAAAAUACCAGUUUAAUAUCAACAGAGGAUUGAGCAUCA
# B11: chr17:64801638:64801639:+_ENSG00000154229_ENST00000413366|hu_mus|hu_hu_hu_mus_False|28_88 (ssRNA)
# RNA: B6 RNA with U38C, C42U, A43G, C44U, A53G, G60A, G62C, A114U
# B12: chr4:175231952:175231953:+_ENSG00000164118_ENST00000503780|hu_hu|motif|central (ssRNA)
# RNA: GGGAGUUCUACAGUCCGACGAUCAUUCAGAAGGUCCAUGUCACUACAAGAAGCGUAGUCUUCACUAACUUCAUUAAACUCGGUAAAUUCAUCAUUCUUUUUAGACAAAAGCAUUUCUGUUUCAAGAAGAGUGACACGACUAAGCAACAGAGGAUUGAGCAUCA
# Target: T1, UNK ZnF1-3
# Experiment: nsRBNS (natural sequence RNA bind-n-seq); RBNS binding buffer (assumed for nsRBNS): 25 mM Tris pH 7.5, 150 mM KCl, 3 mM MgCl2, 0.01% Triton X-100, 500 ug/ml BSA, 20 U/ml SUPERase-In, 4 C; UNK is unkempt and MSI1 is Musashi-1; names of the RNAs are library labels; protein concentration not given here; high values mean tight binding
row,Binder,binding signal [enrichment R]
1,B1,1.6
2,B2,1.04
3,B3,0.756
4,B4,0.464
5,B5,1.63
6,B6,3.51
7,B7,0.663
8,B8,1.78
9,B9,0.76
10,B10,5.33
11,B11,3.46
12,B12,0.772
